PubChem BioAssay (Tox21)
Inconclusive results are not listed. Where a call stands in place of a potency, no number is given. The source made the active and inactive calls. Calls come from the whole dose curve; as a rule, active = well fitted inhibition curve with a large enough effect in the repeat runs; inconclusive = weak or mixed curves; inactive = no such curve, though single readings can be large or run the other way.

target: Cytochrome P450 3A4 (Homo sapiens) (UniProt P08684); assay: Cytochrome P450 Family 3 Subfamily A Member 4 (CYP3A4) small molecule antagonists: luciferase reporter qHTS assay (AID 1671201); settings: P450-Glo CYP3A4 enzyme, luciferin luminescence, 1 h; series mostly up to 115 µM; note: nearly all actives have a fitted effect of over 50% in size
Sequence (P08684 whole entry, looked up): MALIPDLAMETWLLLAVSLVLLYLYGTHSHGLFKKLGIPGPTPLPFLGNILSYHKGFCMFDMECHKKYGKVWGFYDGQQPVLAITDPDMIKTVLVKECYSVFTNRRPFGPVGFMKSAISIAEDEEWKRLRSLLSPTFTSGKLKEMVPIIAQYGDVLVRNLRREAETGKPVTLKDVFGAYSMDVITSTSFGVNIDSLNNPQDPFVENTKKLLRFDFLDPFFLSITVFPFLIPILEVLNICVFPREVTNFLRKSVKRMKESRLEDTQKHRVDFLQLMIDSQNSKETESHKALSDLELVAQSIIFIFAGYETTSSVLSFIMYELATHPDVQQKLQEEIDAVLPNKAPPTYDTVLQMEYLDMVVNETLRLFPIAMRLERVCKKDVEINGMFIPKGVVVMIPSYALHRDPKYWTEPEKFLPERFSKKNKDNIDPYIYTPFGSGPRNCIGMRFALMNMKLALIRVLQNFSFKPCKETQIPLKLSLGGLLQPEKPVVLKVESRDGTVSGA
Method in brief: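 CYP3A4 activity was followed with a P450-Glo proluciferin substrate. Test compounds in DMSO were preincubated 10 min; NADPH regeneration then ran 1 h, and light output was read 20 min after detection reagent.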

Row | Compound | Potency
1 | COP(N)(=S)OC | inactive
2 | Oc1ccc(I)cc1 | inactive
3 | O=C(CCCN1CCC2(CC1)C(=O)NCN2c1ccccc1)c1ccc(F)cc1 | inactive
4 | Nc1ccccc1C(=O)Oc1ccc2ccccc2c1 | inactive
5 | NC(=O)c1ccc(N)nc1 | inactive
